An excerpt weighted towards active compounds, which were near 19% of everything screened.
S-ASM inh: human S-ASM enzyme inhibition | 340,000 tested, 0.006% active | Potency, µM (series often up to 57.5 µM), inactives show at the highest dose activity change, negative = inhibition, actives largely listed as inhibitors | placental ASM, HMU-PC fluorogenic substrate, 60 min; note: potency is the fitted concentration of half-maximal effect
Target sequence (P17405 47-631 limits assumed): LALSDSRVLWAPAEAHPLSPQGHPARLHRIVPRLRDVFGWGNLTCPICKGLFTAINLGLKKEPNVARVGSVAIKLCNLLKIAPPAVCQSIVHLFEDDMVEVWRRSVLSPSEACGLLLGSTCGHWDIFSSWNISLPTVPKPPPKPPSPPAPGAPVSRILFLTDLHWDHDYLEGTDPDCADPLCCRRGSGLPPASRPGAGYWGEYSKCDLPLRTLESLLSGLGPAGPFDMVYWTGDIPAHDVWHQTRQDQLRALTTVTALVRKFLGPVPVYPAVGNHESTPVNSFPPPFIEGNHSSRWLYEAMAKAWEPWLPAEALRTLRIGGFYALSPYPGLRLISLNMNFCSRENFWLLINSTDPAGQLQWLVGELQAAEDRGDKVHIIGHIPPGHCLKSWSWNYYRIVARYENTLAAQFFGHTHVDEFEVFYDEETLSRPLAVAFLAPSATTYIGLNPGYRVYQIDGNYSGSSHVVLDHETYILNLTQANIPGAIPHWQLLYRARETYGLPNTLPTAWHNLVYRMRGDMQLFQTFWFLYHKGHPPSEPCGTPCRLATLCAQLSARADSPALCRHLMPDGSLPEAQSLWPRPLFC
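Fluorescence read-out (Ex 386 nm, Em 447 nm) after stopping the reaction at pH 10. Enzyme: ASM from human placenta; substrate HMU-PC0, 9 uM final; 60 min, 37 °C. Compound preincubation 10 min, ambient temperature.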
DT40 TDP1 no CPT: qHTS for Inhibitors of human tyrosyl-DNA phosphodiesterase 1 (TDP1): qHTS in cells in absence of CPT; 420,000 tested, 15% active; Potency, µM (highest dose often 46.2 µM), inactives show top-dose activity change, negative = growth inhibition, usual class: inhibitors; DT40 Tdp1-/- hTDP1 cells, no CPT, ATP luminescence, 48 h; note: potency is the fitted concentration of half-maximal effect; % is set by controls: 0 for no effect and ±100 for the full control effect; nearly all actives have a fitted effect of over 55% in size
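Chicken DT40 Tdp1-/- cells complemented with human TDP1, screened without camptothecin (DMSO vehicle only), 400 cells/well. Compounds pin-transferred, cells incubated at 37 °C for at least 48 hr. Growth read as ATP-dependent luminescence (CellTiter-Glo, 30 min at RT).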
DT40 TDP1 CPT: growth inhibition of DT40 Tdp1-/-;hTDP1 cells with camptothecin (screen for TDP1 inhibitors). 420,000 tested, 12% active. chicken DT40 Tdp1-/-;hTDP1 cells + 20 nM CPT, ATP luminescence, 48 h. AID 686979. Potency, µM (highest dose often 46.2 µM), without a hit: top-dose activity change, negative = growth inhibition, usual class: inhibitors; note: potency is the fitted concentration of half-maximal effect; % is set by controls: 0 for no effect and ±100 for the full control effect; nearly all actives have a fitted effect of over 55% in size
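Cell growth measured by CellTiter-Glo luminescence after a minimum 48 h, 37 C compound exposure with 20 nM CPT in Tdp1-knockout DT40 cells stably expressing hTDP1, seeded 400/well; qHTS titration format.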
IL-1B inflam inh: inflammasome signaling inhibition, IL-1 beta readout. activity change, % at 57.5 µM. 360,000 tested, 4.7% active. AID 743279. THP-1 LPS/ATP IL-1B secretion, AlphaLISA, 16 h; hits give low values; in the data active = activity change below about -50%; inconclusive = mostly about -30% to -49%; note: % is set by controls: 0 for no effect and ±100 for the full control effect
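Secreted IL-1B measured by AlphaLISA bead assay after 16 h compound exposure of THP-1 cells; compounds (final up to 57.5 uM) added 1 h before LPS (250 ng/mL) and ATP (1.25 mM) stimulation; lower signal means less secretion.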
TGFb inhibitor: blocks TGF-b signaling | HepG2 CAGA-GFP TGF-b/SMAD3 reporter, GFP fluorescence, 18 h; TGF-beta stimulated, 500 pg/mL final | Potency, µM (top dose mostly 46.1 µM), without a hit: at the highest dose activity, negative = inhibition, hits mostly inhibitors | 410,000 tested, 1.2% active | AID 588855; note: potency is the fitted concentration of half-maximal effect; % is set by controls: 0 for no effect and ±100 for the full control effect; nearly all actives have a fitted effect of over 65% in size
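HEPG2 CAGA-GFP cells (1000/well, DMEM with 1% FBS) were pre-incubated 2 h at 37 degrees C, given compound by pin tool, then stimulated with TGF-beta at 500 pg/mL final for 18 h before per-cell GFP fluorescence imaging.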
HepG2 tox: kills HepG2 cells in TGF-b inhibitor counter-screen. HepG2 CAGA-GFP viability, ATP luminescence, 18 h. Potency, µM (highest dose often 46.1 µM), for inactives: at the highest dose activity change, negative = cytotoxicity, hits mostly cytotoxic. 410,000 tested, 0.76% active. AID 588856; note: potency is the fitted concentration of half-maximal effect
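HepG2 CAGA-GFP cells (1000/well, DMEM with 1% FBS) received compound, then TGF-beta at 500 pg/mL final, and were incubated 18 hours at 37 degrees C. Viability was read by CellTiter-Glo luminescence. Media-only wells were set as complete cell-killing and DMSO as no toxicity.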
* = called active by the depositor; i = inactive; ? = inconclusive; . = no result given. Unless noted, calls come from the whole dose curve; as a rule, active = well fitted curve in the direction sought with a large enough effect; inconclusive = small, poorly fitted or top-dose-only effect, or another doubt; inactive = no such curve, though single readings can be large; an effect the other way counts as inactive or inconclusive.

SMILES	S-ASM inh	DT40 TDP1 no CPT	DT40 TDP1 CPT	IL-1B inflam inh	TGFb inhibitor	HepG2 tox
Cc1c(OCC(=O)NCC(O)c2ccccc2)ccc2c(-c3ccccc3)cc(=O)oc12 (stereo not given)	-16.2%	?	?	-62.6*	-9.7%	-31.4%
O=[N+]([O-])c1ccc(/C=C/c2ccnc3ccccc23)c([N+](=O)[O-])c1	.	20µM*	35.5µM*	.	6.6%	-9.7%
CCc1ccccc1Nc1nn2c(=O)c3ccc(C(=O)NC(C)C)cc3nc2s1	.	-28.4%	-16.6%	.	17.9%	-3.3%
COC(=O)c1cnc(Nc2nc(C(N)Cc3ccc(OC)cc3)cs2)nc1C(F)(F)F (stereo not given)	.	?	?	.	?	-86.4%
O=C1c2ccc(Oc3cccc([N+](=O)[O-])c3)cc2C(=O)N1c1ccccn1	0.4%	?	?	2.4	6.7%	1.9%
COC(=O)c1cc(-c2ccc(Cl)cc2)n[nH]1	7.6%	-26.1%	?	-1.4	20.5%	11.0%
COC(=O)C1=C(C)N(Cc2ccccc2)C(=NCc2cc(OC)c(OC)c(OC)c2)N[C@H]1c1ccccc1	2.9%	14.6µM*	20.6µM*	?	6.0%	-14.5%
COc1cc(C(=S)N2CCCC2)cc(OC)c1OS(=O)(=O)c1ccc(NC(C)=O)cc1	4.5%	?	?	-4.7	19.1%	2.9%
C[C@@H]1CCCCO[C@@H](CN(C)Cc2ccccc2)[C@@H](C)CN([C@H](C)CO)C(=O)c2cc(NC(=O)Nc3cccc4ccccc34)ccc2O1	.	20.6µM*	-12.3%	19.8	-3.1%	-17.2%
COc1ccc2c(CNCC(C)c3ccccc3)c(C(=O)O)n(Cc3ccc(F)cc3Cl)c2c1 (stereo not given)	.	-11.5%	-17.1%	.	0.0%	-15.3%
FC(F)(F)c1cccc(Oc2nc(-c3ccccc3)nnc2C(F)(F)F)c1	-8.9%	?	-20.1%	?	-8.5%	-15.1%
Cc1ccc(Cn2c(Sc3nnc(C)s3)nc3c2c(=O)[nH]c(=O)n3C)cc1	6.6%	23.1µM*	?	-11.1	-0.7%	5.4%
O=C1NC[C@H](CCCCN2C[C@H](Cc3ccccc3)N(CC3CCCCC3)C(=O)C2=O)N(CC2CCCCC2)C1=O	.	29.1µM*	?	-76.5*	.	.
Cc1cccc(N(CC(=O)NC(C)(C)C)C(=O)CCC(=O)Nc2ccccn2)c1	-1.3%	-1.3%	6.1%	5.0	9.1%	-7.3%
CCN1CCN(CCCN(Cc2ccco2)C(=S)Nc2ccc(C)c(Cl)c2)CC1	2.8%	?	-18.0%	?	-16.6%	-26.1%
Clc1ccc(OCCCNCc2ccccc2)c(Br)c1	-0.1%	16.4µM*	14.6µM*	.	?	-105.1%
CC1=CC(C)(C)N2C(=O)C3(N=C(N)NC(Nc4ccccc4)=N3)c3cc(C)cc1c32 (stereo not given)	-0.9%	18.4µM*	?	-78.1*	38.0%	-48.6%
Cn1nnnc1SCCNCc1cc(Br)ccc1OCc1ccccc1Cl	.	16.4µM*	23.1µM*	.	?	-51.1%
Cc1ccc(C2CC(c3ccccc3Cl)n3nc(N)nc3N2)cc1 (stereo not given)	4.0%	?	20.6µM*	?	11.7%	3.8%
Cc1ccc(C(=O)N/N=C(/CC(=O)c2cccs2)C(F)(F)F)cc1	-7.6%	9.2µM*	7.31µM*	16.4	?	-46.5%
CC(C)(C)n1nnnc1C(c1cccnc1)N1CCN(c2cccc(C(F)(F)F)c2)CC1 (stereo not given)	-0.1%	20.6µM*	18.4µM*	-0.6	-0.6%	8.8%
